# Bioassay records: PubChem BioAssay, National Center for Advancing Translational Sciences (NCATS)
# IMPase cell inh: qHTS Assay for Identifying the Cell-Membrane Permeable IMPase Inhibitors | inhibition (IP1 accumulation), % at 46.1 µM | 120,000 tested, under 10 active | CHO-M1 cells, IP1 accumulation, HTRF TR-FRET ratio; active means well fitted curve in the direction sought with a large enough effect in the signal ratio, not every such curve was filed as active; inconclusive means small, poorly fitted or top-dose-only effect, or a change in a side signal; inactive means no such curve, though single readings can be large or run the other way; the % refers to the signal ratio;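 further: cells stimulated with carbachol in lithium chloride buffer; plate controls were DMSO basal wells for no effect and reference inhibitor wells for full effect; higher means more IMPase inhibition seen as more IP1 and lower FRET ratio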
# Target sequence (P97697 whole entry, looked up): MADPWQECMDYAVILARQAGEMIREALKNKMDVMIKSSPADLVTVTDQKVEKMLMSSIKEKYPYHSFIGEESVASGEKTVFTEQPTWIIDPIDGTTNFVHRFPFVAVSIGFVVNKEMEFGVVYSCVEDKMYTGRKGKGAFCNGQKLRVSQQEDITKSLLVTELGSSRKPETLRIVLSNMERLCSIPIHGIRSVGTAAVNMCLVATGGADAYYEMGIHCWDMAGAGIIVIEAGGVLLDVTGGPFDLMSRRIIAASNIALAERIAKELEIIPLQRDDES
#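 CHO-M1, 2000 cells/well, cultured 16–30 h; cpd up to 46 uM; carbachol (50 uM solution, stimulation buffer w/ 50 mM LiCl, pH 7.4), 30 min 37C; IP-One TR-FRET, 10 min RT; Ex 320/Em 665, 620; Hill-fit AC50.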
# HPGD inh: qHTS Assay for Inhibitors of HPGD (15-Hydroxyprostaglandin Dehydrogenase) | actives 4.3% (n = 150,000) | Potency, µM, without a hit: at the top dose activity change, negative = inhibition, hits mostly inhibitors | 15-hydroxyprostaglandin dehydrogenase [NAD(+)] (Homo sapiens), P15428 | AID 894, 2007 | purified HPGD, NADH fluorescence kinetic, PGE2 substrate; further: potency means the concentration at half of the fitted maximal effect
# Target sequence (P15428 whole entry, looked up): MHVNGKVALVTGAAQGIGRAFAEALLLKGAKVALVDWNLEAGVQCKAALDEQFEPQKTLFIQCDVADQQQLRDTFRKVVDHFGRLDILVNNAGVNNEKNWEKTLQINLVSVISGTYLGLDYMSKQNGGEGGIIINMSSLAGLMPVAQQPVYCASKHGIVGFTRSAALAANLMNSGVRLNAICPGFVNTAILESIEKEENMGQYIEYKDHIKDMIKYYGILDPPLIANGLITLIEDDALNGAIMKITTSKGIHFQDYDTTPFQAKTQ
#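 NADH formation kinetics: reaction with 30 uM PGE2 and 1 mM NAD+ (final), 20 nM enzyme, Tris-HCl pH 8 with Tween 20, after 15 min compound preincubation at room temperature. Fluorescence change, last versus first of five reads.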
# ALDH1A1 block: qHTS Assay for Inhibitors of Aldehyde Dehydrogenase 1 (ALDH1A1); actives 7.3% (n = 220,000); Purified ALDH1A1, NADH fluorescence, propionaldehyde substrate; AID 1030, 2008; Potency, µM (doses to about 75.3 µM), for inactives: top-dose activity, negative = inhibition, usual class: inhibitors;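 further: potency means the concentration at half of the fitted maximal effect; plate controls were no enzyme wells and a reference inhibitor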
# PNC assembly inh: High Content Assay for Compounds that inhibit the Assembly of the Perinucleolar Compartment; PC3M PTB-GFP, PNC prevalence imaging, 16 h; active compounds read low; activity change (PNC), negative = inhibition, % at 10 µM; actives 3.1% (n = 140,000);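 active means readout at or below -70, meaning at least 70% loss of cells showing the perinucleolar compartment, a nuclear body marking cancer cells; inconclusive means readout between -30 and a set limit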;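 further: plate controls were DMSO wells for no effect and camptothecin positive control wells for full effect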
#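 PC3M cells stably expressing PTB-GFP, 750–1000 cells/well, treated 16 h at 37 °C with compound (23 nl of library stock), in duplicate. After paraformaldehyde fixation and Hoechst stain, imaged at 20x; PNC prevalence scored by image analysis.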
# IMPase Li inh: qHTS Assay for Identifying the Cell-Membrane Permeable IMPase Inhibitors: Potentiation with Lithium | actives 0.35% (n = 210,000) | CHO-M1 cells, IP1 TR-FRET (IP-One), carbachol + lithium | Potency, µM (series often up to 59.4 µM), without a hit: at the top dose activity, negative = IMPase inhibition, most hits filed as inhibitors; active means well fitted inhibition curve with a large enough effect; inconclusive means small, poorly fitted or top-dose-only effect; inactive means no such curve, though single readings can be large or run the other way;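 further: IP1 builds up when IMPase is blocked and the TR-FRET signal falls; potency means the concentration at half of the fitted maximal effect; plate controls were basal vehicle for no effect and high inhibitor control for full effect; nearly all actives have a fitted effect of over 50% in size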
#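 CHO cells stably expressing M1 receptor (2000/well, cultured 16–30 h) treated 30 min at 37C with compound plus low lithium. Cytosolic IP1 by TR-FRET (665/620 ratio and 620 channel) after 10 min lysis; AC50 by Hill fit.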
# An asterisk follows results filed as active; ? = inconclusive; nt = no result shown; ! = a repeat was not active; [ ] = dose if it differs, or a comment. An excerpt weighted towards active compounds, which were near 11% of everything screened. Unless noted, the call rests on the fitted dose curve; in most records, active means well fitted inhibition curve with a large enough effect (not every such curve was filed as active); inconclusive means small, poorly fitted or top-dose-only effect, or another doubt; inactive means no such curve, though single readings can be large or run the other way. Unless noted, on the % scale 0 is the no-effect control and ±100 the full control effect.
SMILES,IMPase cell inh,HPGD inh,ALDH1A1 block,PNC assembly inh,IMPase Li inh
CN1CC=C2C(C#N)=C(N)C(C#N)(C#N)C(Cc3ccccc3)C2C1 (centres undefined),0.4,?,?,-119.2*,2.7%
O=C1c2cccnc2C(O)N1Cc1ccco1 (centres undefined),11.0,5.0%,20µM*,?,-9.1%
COc1cccc(/C=C2\SC(N)=NC2=O)c1OS(=O)(=O)c1ccccc1,nt,nt,3.8%,nt,-5.4%
O=C(O)c1ccc(Cc2ccccc2C(=O)O)cc1,nt,-6.3%,7.1%[13.5 µM],nt,2.6%
c1csc(-c2nn3c(C4COc5ccccc5O4)nnc3s2)c1 (centres undefined),-1.8,8.91µM*,8.91µM*,-15.3,11.3%
O=C(CCCCCNC(=O)c1ccccc1)N/N=C/c1ccc(O)cc1O,-2.4,28.2µM*,5.6%,?,8.3%
COc1cc(N2CCCC2)ccc1C=O,nt,nt,12.6µM*,nt,-1.2%
Cn1cc(C=O)c2ccccc21,nt,nt,2.82µM*,nt,-14.8%
COc1ccc(CN2C3CCCC2CC(NC(=O)Nc2ccccc2C)C3)cc1 (centres undefined),-3.3,-10.1%,7.2%,-100.0*,15.1%
CC1=CC(=O)c2ccccc2C1=O,20.2[20.6 µM],?,14.1µM*!,-24.8,34.9%
CN(C)CC[C@H](c1ccc(Br)cc1)c1ccccn1,6.3[20.6 µM],-2.0%,-9.6%[20.9 µM],nt,8.9%
COc1cccc(C2=NOC(C(=O)Nc3cccc(C(C)=O)c3)C2)c1 (centres undefined),-4.9,-22.3%,3.98µM*,41.9,0.0%[38.3 µM]
CC#CCOC(=O)C1=CCCN(C)C1,9.1,2.7%,1.2%,nt,36.6%
CCOCCCNC(=O)C1CCC(CNS(=O)(=O)c2cccc3nsnc23)CC1 (centres undefined),-13.5,25.1µM*,2.6%,-9.6,5.2%
O=C(O)CCCC(=O)Nc1ccc(Br)cc1,8.9,-4.4%,15.0%,-100.2*,-9.4%[38.3 µM]
Cc1nn(-c2cccc(C(=O)O)c2)c(C)c1Oc1ccccc1O,0.2,-16.4%,13.2%,20.5,-2.6%[38.3 µM]
O=C(NCc1ccco1)c1ccc2c(=O)n(-c3ccccc3)c(=S)[nH]c2c1,-27.0,-2.7%,0.224µM*,45.9,12.6µM*
O=C=Nc1ccc(Cc2ccc(N=C=O)cc2)cc1,nt,-3.0%,4.5%,nt,-2.5%
O=C(N/N=C/c1c[nH]c2ccccc12)c1sc2ccccc2c1Cl,-0.8,-10.6%,?,?,2.5%
CCOC(=O)CSc1nc(-c2ccc(Cl)cc2)cc(C(F)(F)F)c1C#N,8.3,nt,nt,nt,nt
CCNc1ncc2ncc(=O)n(C3CC3)c2n1,nt,nt,?,nt,-15.0%
CCSc1nnc(NC(=O)c2cccc(OCc3c(C)noc3C)c2)s1,5.3,25.1µM*,?,-111.3*,-1.0%[38.3 µM]
CCOC(=O)c1sc(=S)n(-c2ccccc2)c1SC,22.1,-22.4%,-9.8%,83.7,20.1%[38.3 µM]
CC(=O)OC[C@@H]1O[C@@H](O/N=C2/C[C@@H](O)[C@@H](O)[C@@H]3[C@H]4C(=O)N(c5ccc(F)cc5F)C(=O)[C@@H]4CC[C@@H]23)[C@H](OC(C)=O)[C@H](OC(C)=O)[C@@H]1OC(C)=O,nt,nt,-10.9%[13.5 µM],nt,nt
Cc1ccc(S(=O)(=O)NCC(=O)N(CC(=O)NCC2CCCO2)Cc2ccco2)cc1 (centres undefined),nt,nt,17.8µM*,nt,-3.9%
SMILES,IMPase cell inh,HPGD inh,ALDH1A1 block,PNC assembly inh,IMPase Li inh
COc1cccc(CNC(=O)CCC2CCCN(C(=O)c3cc(C)on3)C2)c1 (centres undefined),nt,nt,2.5%,nt,3.7%
Cc1nc2cnc(Nc3ccccc3)nc2n(CCc2ccccc2)c1=O,nt,nt,1.1%,nt,11.2%
COc1ccccc1S(=O)(=O)c1ccccc1[N+](=O)[O-],nt,-2.4%,3.1%,-14.5,-9.1%
O=C(O)C1CC=CCC1C(=O)Nc1ccc(S(=O)(=O)N2CCCc3ccccc32)cc1 (centres undefined),3.0,-14.7%,22.4µM*,9.4,20.0%[38.3 µM]
Cc1ccc(S(=O)(=O)Nc2ccc(Br)cc2/C=N/n2cnnc2)cc1,-18.2,-3.0%,28.2µM*,45.3,-17.9%[38.3 µM]
CC1CCC2C(=O)N(c3ccccc3OC(=O)c3ccccc3F)C(=O)C2C1 (centres undefined),nt,nt,2.7%,nt,3.7%
